Screening results deposited in PubChem BioAssay by National Center for Advancing Translational Sciences (NCATS).
An excerpt weighted towards active compounds, which were near 21% of everything screened.
Shiga toxin inh: A qHTS for Small Molecule Inhibitors of Shiga Toxin. 290,000 compounds, 9.2% hits. Vero cells, Shiga toxin protein synthesis inhibition reporter. AID 2315, 2010. inhibition, % at 38.7 µM; in the data active means inhibition mostly above about 28%, no sharp cut-off; inactive means mostly below about 43%; further: 0% is about no effect
Pf growth 48h: Primary qHTS for delayed death inhibitors of the malarial parasite plastid, 48 hour incubation; P. falciparum luciferase growth in erythrocytes, 48 h; AID 504832, 2011; 310,000 compounds, 5.9% hits; Potency, µM (series often up to 28.7 µM), for the others: at the top dose activity change, negative = inhibition, usual class: inhibitors; further: potency means the concentration at half of the fitted maximal effect; on the % scale 0 is the no-effect control and ±100 the full control effect
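Growth was read as firefly luciferase luminescence after a 48 h, 37 C, 5% CO2 exposure of compounds to reporter-bearing P. falciparum cultures (0.1% parasitemia, 2% hematocrit final) in Albumax-supplemented RPMI 1640.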
Cycloheximide cs: Cycloheximide Counterscreen for Small Molecule Inhibitors of Shiga Toxin; AID 2314, 2010; max response, %; 300,000 compounds, 12% hits; cell reporter, cycloheximide protein synthesis inhibition counterscreen; in the data active means max response mostly above about 13%, no sharp cut-off; inactive means mostly below about 14%; further: read at 38.3 µM for the half of the compounds with a filed dose; 0% is about no effect
NS1 inh: qHTS Assay for Inhibitors of Influenza NS1 Protein Function; Potency, µM (series often up to 46.1 µM), for the others: top-dose activity, positive = more growth; 270,000 compounds, 0.4% hits; AID 2326, 2010; calls by dose curve; further: potency means the concentration at half of the fitted maximal effect; actives are rising curves; nearly all actives have a fitted effect of over 50% in size
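Read-out: OD600 growth recovery of NS1-expressing budding yeast. Cells grown overnight at 30C in -URA glucose medium, washed, resuspended and diluted 1:100 in 2% galactose assay medium, pH 6.0. Same strain lacking NS1 served as positive control.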
Pf growth 96h: Primary qHTS for delayed death inhibitors of the malarial parasite plastid, 96 hour incubation. 320,000 compounds, 6.9% hits. AID 504834, 2011. Potency, µM (doses to about 28.7 µM), for the others: at the top dose activity change, negative = inhibition, actives largely listed as inhibitors. P. falciparum luciferase reporter growth, 96 h; further: potency means the concentration at half of the fitted maximal effect; on the % scale 0 is the no-effect control and ±100 the full control effect
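Plates of compound plus infected erythrocytes (2% hematocrit, 0.05% parasitemia final) incubate 96 hours, 37 C, 5% CO2. Detection reagent added; reduced luminescence from the parasites' luciferase reporter flags inhibition.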
Sm TGR block: qHTS Assay for the Inhibitors of Schistosoma Mansoni Peroxiredoxins; Schistosoma mansoni thioredoxin glutathione reductase (TGR), Q962Y6; purified TGR, DTNB reduction, TNB absorbance 405 nm; Potency, µM (top dose mostly 114 µM), without a hit: at the highest dose activity change, negative = inhibition, usual class: inhibitors; 360,000 compounds, 3% hits; AID 485364, 2010; further: potency means the concentration at half of the fitted maximal effect; on the % scale 0 is the no-effect control and ±100 the full control effect; nearly all actives have a fitted effect of over 60% in size
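First, TGR (20 nM dispensed) and NADPH were mixed with compound. Second, a 15 min room-temperature incubation followed. Third, further NADPH and then DTNB were added to start the reaction. Finally, TNB absorbance was monitored kinetically.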
Starred values were filed as active, the others as inactive; ? = inconclusive; nt = not tested or not shown; ! = repeats disagree; [ ] = remark or other dose. Unless noted, the call rests on the fitted dose curve; in most records, active means well fitted curve in the direction sought with a large enough effect; inconclusive means small, poorly fitted or top-dose-only effect, or another doubt; inactive means no such curve, though single readings can be large; an effect the other way counts as inactive or inconclusive.

SMILES | Shiga toxin inh | Pf growth 48h | Cycloheximide cs | NS1 inh | Pf growth 96h | Sm TGR block
O=C(Nc1ccc(F)cc1)c1nc2c(nnn2Cc2cccc3ccccc23)c(=O)[nH]1 | 1.1 | 6.3% | -1.3 | 2.4% | 16.8% | 6.2%
COc1ccc(OCC(=O)N2CCN(c3nnc(-c4ccccc4)c4ccccc34)CC2)cc1 | -3.8 | ? | 1.1 | -87.2% | 1.85µM* | -0.5%
Cc1c(C)n(Cc2ccc(F)cc2)c2ccc(C(=O)N3CCN(c4ccc(Cl)cc4)CC3)cc12 | nt | nt | nt | nt | nt | 6.7%
CCCCSc1ccc(NC(=O)c2cccnc2)cc1 | 34.7 | -13.9% | 13.5* | -68.9% | nt | 4.6%
CCOc1ccc(CCNC(=O)c2nn(-c3ccc(OC)cc3)c(=O)c3c2c2ccccc2n3C)cc1OCC | nt | nt | nt | nt | nt | 9.4%
COc1cc(/C=N/NC(=O)NC2CCCCC2)ccc1O | 43.3* | 2.8% | 14.3* | -0.5% | 25.7% | 0.0%
CC1CN(c2nc3ccccn3c(=O)c2/C=C(\C#N)C(N)=O)CC(C)O1 (centres undefined) | -1.5 | 25.5% | 1.8 | 0.7% | 58.5% | 8.4%
CCN1C(c2ccccc2)C(C)C(=O)C(C)C1c1ccccc1 (centres undefined) | 23.8 | 11.7µM* | 4.5 | -8.9% | 9.28µM* | 2.9%
CN(Cc1cc(Br)cc(Br)c1N)C1CCCCC1 | nt | ? | nt | nt | 19µM* | nt
CC(NCC(O)COCCC12CC3CC(CC(C3)C1)C2)c1ccccc1 (centres undefined) | -17.2 | 5.22µM* | -5.6 | -35.7% | 30.1% | nt
COC(=O)COc1ccc(Oc2nc(NC(C)(C)C)nc(N3CCOCC3)n2)nn1 | nt | nt | nt | nt | nt | -3.7%
O=C(N/N=C/c1cccc(F)c1)NC1CCCCC1 | 19.9 | 65.9% | 18.7* | -10.5% | 0.0% | -6.8%
COCC(=O)/C=C1\Sc2ccccc2N1C | 18.2 | 28.0% | 6.8 | 0.5% | 8.6% | 3.0%
O=C(Nc1ccc(CN2CCCCC2)cc1)c1ccc2c(c1)OCO2 | 33.7* | 4.7% | 20.4* | 3.9% | nt | -18.4%
O=C(NCc1cccc(Cl)c1)c1oc(=O)c2ccccc2c1-c1ccccc1 | nt | nt | nt | nt | nt | 0.3%
CCN(CC)c1ccc2cc(C(=O)Nc3cccnc3N3CCOCC3)c(=O)oc2c1 | -11.3 | 33.5% | -2.2 | 5.7% | ? | 0.0%
COc1ccccc1Oc1ccc(-c2cnc3ccccc3n2)cc1[N+](=O)[O-] | 72.9* | ? | 61.6* | 12.1% | 69.1% | 3.4%
Nc1nonc1N/N=C/c1c(O)ccc2ccccc12 | 24.3 | -10.8% | 11.7 | nt | 21.0% | 4.0%
Cc1cccc(C(=O)n2c(=S)nc3ccccn32)c1 | 83.1* | nt | 29.3* | -90.5% | 240.0% | 6.9%
COc1cccc(C2C(C(=O)/C=C/c3ccco3)=C(O)C(=O)N2CCN2CCOCC2)c1 (centres undefined) | -10.7 | -2.9% | -14.0 | nt | 8.7% | 4.47µM*
CCOc1ccccc1C1C(C#N)=C(N)N(N(C)C)C2=C1C(=O)CCC2 (centres undefined) | 0.9 | -29.8% | 5.5 | -0.4% | ? | 9.8%
CC(C)N1CCN(c2ccc(OC[C@H]3CO[C@](Cn4cncn4)(c4ccc(Cl)cc4Cl)O3)cc2)CC1 | nt | 13.1µM* | nt | nt | 9.28µM* | -1.7%
O=C1c2ccccc2C(=O)N1CCc1csc(-c2ccc(F)cc2)n1 | 10.1 | 55.1% | 8.4 | -23.3% | 80.9% | 17.6%
NC(=O)c1ccc(NC(=O)Cc2cccs2)cc1 | 15.6 | -12.8% | 2.6 | ? | ? | -6.6%
CCn1cc(C(=O)N2CCCC(N3CCN(c4ccccc4C)CC3)C2)cn1 (centres undefined) | 5.8 | -1.3% | 5.4 | -9.1% | ? | -25.7%
SMILES | Shiga toxin inh | Pf growth 48h | Cycloheximide cs | NS1 inh | Pf growth 96h | Sm TGR block
O=C1Nc2ccccc2C12NCCc1c2[nH]c2ccccc12 (centres undefined) | 21.2 | 6.57µM* | -2.0 | -9.2% | nt | -21.5%
Cc1cccc(NC(=O)C2CCCN(S(=O)(=O)c3cccc4cccnc34)C2)c1 (centres undefined) | -6.8 | nt | -1.5 | -8.1% | ? | 4.4%
COc1ccc(CCNC(=O)CCC(=O)Nc2ccccc2[N+](=O)[O-])cc1OC | -6.1 | -0.9% | -1.4 | ? | -16.1% | 4.9%
CC(C)Sc1nc2sc(-c3ccccc3)cc2c(=O)n1N | -4.4 | -2.6% | 1.3 | 3.2% | 69.4% | -22.9%
Cc1ccc2c(C(=O)CN3CCCCC3)c(C)[nH]c2c1 | -14.9 | -7.6% | -1.1 | 6.7% | -10.6% | 20µM*
Cc1ccc2[nH]cc(C(=O)NCc3cccs3)c(=O)c2c1 | -4.9 | ? | 9.5 | 6.5%[9.22 µM] | -4.5% | 3.4%
S=C(c1ccc(N2CCCC2)cc1)N1CCCCC1 | 111.8* | -75.7% | 51.6* | -49.9% | nt | 0.0%
Cc1[nH]c2ccccc2c1C(c1ccccn1)N1CCCC1 (centres undefined) | 2.4 | 9.3% | 7.8 | nt | 11.4% | ?
CCN1CCN(c2ccc(NC(=O)c3cccc(N4CCCC4=O)c3)cc2)CC1 | 58.3 | 70.1% | 24.9* | -32.5% | 90.2% | -21.4%
CCCN(Cc1nnc(-c2cccs2)o1)C(=O)CN1C(=O)NC2(CCCCC2)C1=O | nt | 15.2% | nt | nt | 4.9% | -19.2%
O=C(COC(=O)C1CC2C=CC1C2)Nc1ccccc1F (centres undefined) | 71.9* | 207.9% | 38.3* | -4.1% | 86.9% | -0.1%
CCOc1cc(N2CCOCC2)c(OCC)cc1NC(=O)CSc1ccccc1C(=O)O | nt | ? | nt | nt | 9.28µM* | -10.4%
CC(C)NC(=O)c1cc2c(=O)n3ccccc3nc2s1 | -2.3 | 42.3% | 2.1 | -1.4% | 279.7% | 3.5%
O=C(NNC(=S)Nc1ccc(F)cc1F)c1ccco1 | 27.4 | 44.4% | 33.3* | -9.0% | -19.3% | -18.4%
O=C(CSc1nc2c(sc3ccccc32)c(=O)n1Cc1ccco1)NCC1CCCO1 (centres undefined) | 2.6 | 8.28µM* | 0.3 | -6.1% | 9.28µM* | 0.0%
Nc1nc(NCc2ccccc2Cl)n(-c2ccccc2)n1 | -3.9 | 22.2% | -1.0 | -23.4% | ? | -25.3%
O=C(NCCN1CCOCC1)c1cc(-c2cccs2)on1 | 56.6* | 62.1% | 20.4* | 2.7% | 9.28µM* | -10.4%
Cc1ccc(O)c2ncccc12 | nt | -19.5% | nt | nt | ? | nt
COc1ccc([C@H]2[C@@H]3C=CCC[C@@]3(C)C(=O)N2Cc2ccccc2)cc1Cl | 14.2 | ? | -3.5 | -7.5% | ? | -12.7%
O=C(Oc1ccccc1)N1CCN(c2ccc(F)cc2)CC1 | 23.1 | -15.5% | 6.8 | -17.3% | nt | -3.6%
CCn1c(SCC(=O)Nc2ccc3c(c2)OCO3)nnc1C1CC1 | -9.1 | 26.6% | -2.6 | -1.5% | ? | 0.1%
COc1ccc(NC(=O)CSC2=C(C#N)C(c3ccco3)C3=C(CCCC3=O)N2)c(OC)c1 (centres undefined) | -12.7 | nt | 14.2 | 5.3% | nt | ?
CCC(C)(C)n1nnnc1C(c1ccc2ncccc2c1)N1CCN(Cc2ccc3c(c2)OCO3)CC1 (centres undefined) | 10.8 | -17.8% | -1.5 | -2.4% | 167.7% | 0.0%
Cc1ccc(S(=O)(=O)C2(C(=O)Nc3ccc(C(C)C)cc3)CC2)cc1 | 82.7* | 29.0% | 49.7* | nt | -36.8% | 1.8%
CN(CCCN1c2ccccc2CCc2ccccc21)CC(=O)c1ccc(Cl)cc1 | 11.8 | -99.0% | 15.4 | nt | 15.1µM* | nt
